Data taken from PubChem BioAssay AID430 (Sanford-Burnham Center for Chemical Genomics, 2006).
Among all 63,000 compounds or so, about 1,100 (1.7%) were called active. Only a selection was taken, and actives are over-represented in it overall. Entries with a potency or affinity are not part of this list. A number with no mark means an inactive call. Rule as the data show it: active = cytotoxicity above about 50%; inactive = the rest.

Assay: HPDE-C7 pancreatic duct cell viability loss – fluorescence, HTS (AID 430);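 also: cells exposed to compound for 48 hours before viability readout; 0% = vehicle and 100% = reference cytotoxic drug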
Details: HPDE-C7 pancreatic duct cells viability, at 10 µM, stronger effect = higher value

Row | SMILES | cytotoxicity
1 | CC(=O)c1ccc(NC(=O)C2CCC(C)NC2=O)cc1 (configuration not stated) | -4.9%
2 | Cc1cc(NC(=O)C2CCCN(S(=O)(=O)c3c(C)noc3C)C2)no1 (configuration not stated) | 9.5%
3 | COC(=O)c1ccc2c(c1)N(Cc1nc(-c3cccc(Cl)c3)oc1C)C(=O)C1CCCN21 (configuration not stated) | 40.7%
4 | O=C(Cn1cnc2ccccc2c1=O)c1ccc2c(c1)OCCO2 | -6.3%
5 | CCC1CCCCN1C(=O)Cn1c(=O)n(CCC(=O)NCc2ccco2)c(=O)c2sccc21 (configuration not stated) | -4.6%
6 | Cc1ccc2c(c1)[nH]c1c(N3CCN(Cc4ccccc4)CC3)ncnc12 | 82.2% (active)
7 | CCC(=O)N1CCN(CCN=CC2=C(O)CC(C)(C)CC2=O)CC1 | 5.7%
8 | CN1CC2(C(=O)c3ccccc3)CN(C)CC(C(=O)c3ccccc3)(C1)C2 | -20.9%
9 | O=C(Nc1nc(-c2cccs2)cs1)c1ccc(S(=O)(=O)N2CCCCC2)cc1 | -6.2%
10 | COc1ccc(CNC(=O)C2CC(c3ccc(F)cc3)=NO2)cc1 (configuration not stated) | 1%
11 | CCN(CC)c1ccc2cc(-c3nnc(-c4ccncc4)o3)c(=O)oc2c1 | 59.2% (active)
12 | O=c1oc2ccccc2c2c1ncn2-c1ccccc1 | -17.3%
13 | CCCC(=O)NC(c1ccco1)c1cc(Cl)c2cccnc2c1O (configuration not stated) | 59.7% (active)
14 | COc1ccc(C(=O)N2CCc3cc(OC)c(OC)cc3C2)cc1OC | 5.8%
15 | Cc1cc(C(=O)N2CCN(S(C)(=O)=O)CC2)sc1-c1ccccc1 | -3%
16 | Cc1ccc(-c2cc(-c3ccc(C)o3)nc(N)c2C#N)cc1 | 20.9%
17 | O=C(c1ccc(Cn2cc(Br)cn2)cc1)N1CCN(c2ccccc2)CC1 | 53.1% (active)
18 | COc1ccc(-c2cc3ccccc3n2CC(O)CN2CCN(CCO)CC2)cc1 (configuration not stated) | 52.6% (active)
19 | COCC(C)NC(=O)c1cc(-c2cccc(OC)c2)on1 (configuration not stated) | -3.6%
20 | COCCNC(=O)C(C)OC(=O)c1cc2occc2n1C (configuration not stated) | -3.5%
21 | O=C(Nc1nnc(CC2=CCCCC2)s1)c1cccs1 | 0.5%
22 | C=CCn1cnc2c(c1=O)c1nc3ccccc3nc1n2/N=C/c1cccc(OC)c1 | 48.5%
23 | CCOc1ccc(N2C(=O)c3ccc(C(=O)OCc4c(C)noc4C)cc3C2=O)cc1 | -3.6%

Row | SMILES | cytotoxicity
24 | CCn1c(SCC(=O)N2CCN(c3ccccc3F)CC2)nnc1-c1ccoc1C | -0.9%
25 | Cn1nnnc1SCC(=O)NCCc1ccc(Cl)cc1 | -8.2%
26 | CC(=O)c1ccc(Oc2cc(C)nc(-n3nc(C)cc3C)n2)cc1 | 60.3% (active)
27 | Cn1c(-c2nonc2NC(=O)c2ccc(C(C)(C)C)cc2)nc2ccccc21 | -0.1%
28 | Clc1ccc2nc(NC3=NCN(CCN4CCOCC4)CN3)nc(-c3ccccc3)c2c1 | -2.9%
29 | Cc1cccc(OCCn2c(=O)n(C)c3ccccc32)c1 | -3.7%
30 | COc1cccc(-c2nc(NC(C)(C)C)c3ccccc3n2)c1O | 10.9%
31 | CCOC(=O)C1=C(c2ccccc2)NC(SCC(=O)Nc2ccc(C)cc2)=C(C#N)C1c1ccco1 (configuration not stated) | 10.3%
32 | CC1Cc2ccccc2N1C(=O)c1cc2c(=O)n3ccccc3nc2n1C (configuration not stated) | 13.4%
33 | COc1ccc(CCNS(=O)(=O)c2cccc(S(=O)(=O)N3CCCC3)c2)cc1OC | -3.9%
34 | CCN1CCN(CCNC(=O)c2cn(C(C)c3ccccc3F)nn2)CC1 (configuration not stated) | -5.9%
35 | C(=N\n1cnnc1)/c1cccc(OCCOc2ccccc2)c1 | 2.1%
36 | COc1ccc(-c2oc3ncn4nc(Cc5ccccc5)nc4c3c2-c2ccc(OC)cc2)cc1 | 62.3% (active)
37 | Cc1ccc2[nH]c3c(c2c1)CN(C(=O)CN1CCN(c2ccccc2F)CC1)CC3 | 14.7%
38 | Cc1ccc(Cl)cc1N1CCN(Cc2nnnn2C2CCCCC2)CC1 | -16%
39 | Cc1cc(C(=O)Nc2nnc(C3CCCCC3)s2)cs1 | 6.3%
40 | COc1ccc(C2NC(=O)c3n[nH]c(C)c32)c(OC)c1 (configuration not stated) | 4.3%
41 | COC(=O)COc1ccc(S(=O)(=O)NCCC2=CCCCC2)cc1 | 18.8%
42 | COC(=O)C1=C(O)CSC1=Nc1cccc(C(F)(F)F)c1 | 6.1%
43 | O=C(CSCc1nc2ccccc2[nH]1)N1CCN(c2cccc(Cl)c2)CC1 | 7.4%
44 | COC(=O)c1sc(NC(=O)CSc2nnc(C(C)C)n2C)nc1C | -8.2%
45 | O=C(c1ccco1)c1nnn(Cc2ccccc2)c1-c1ccccc1 | -7.7%
46 | N#Cc1nc(-c2ccc(OCc3ccccc3)cc2)oc1NCCN1CCOCC1 | -1%

Row | SMILES | cytotoxicity
47 | Cc1c(C(=O)O)sc2ncnc(N3CCCCC3C)c12 (configuration not stated) | 9.8%
48 | Oc1ccc(Nc2nc(N3CCCC3)c3ccccc3n2)cc1 | 73.1% (active)
49 | CCOc1ccc(OCc2ccc(C(=O)NCc3ccncc3)o2)cc1 | -3%
50 | COc1ccc(CNC(=O)C2CCCN2S(=O)(=O)c2ccccc2)cc1 (configuration not stated) | -10.6%
51 | CCC(C)(C)n1nnnc1C(C(C)C)N1CCC(C(N)=O)CC1 (configuration not stated) | 5.6%
52 | CC(=NCC1CCNCC1)C1=C(O)CC(C)(C)CC1=O | -8.1%
53 | COc1ccc(OC)c(Nc2nc(-c3ccc(O)c(O)c3)cs2)c1 | 67.2% (active)
54 | CCCOc1ccc2nc(NC(=O)OC)[nH]c2c1 | 61.4% (active)
55 | Cc1ccc2c(c1)-c1c(ssc1=S)C(C)(C)N2C(=O)CSc1nncn1C | -1.2%
56 | Cc1cccc(NC(=O)NCCN2C(=O)C3C4C=CC(C4)C3C2=O)c1 (configuration not stated) | 0.7%
57 | COC(=O)c1c(-c2ccc(F)cc2)noc1N | -23.1%
58 | CN(C)C(=O)c1nc(C#N)c(N(C)C)o1 | 8.3%
59 | O=C(O)COc1ccc(C(=O)Cc2ccc3c(c2)OCCCO3)c(O)c1 | -8.7%
60 | COC(=O)c1cccc(S(=O)(=O)N2CCN(c3nc4ccccc4s3)CC2)c1 | -5.4%
61 | CCSC1=C(C#N)C2(CCCCC2)C(C#N)=C(N)N1 | -4.6%
62 | COc1ccc(C2CC(=O)C3=C(C2)NC(C)=C(C#N)C3c2ccc(N(C)C)cc2)cc1 (configuration not stated) | -4.4%
63 | Cc1ccc(C(=O)NC(Cc2c[nH]c3ccccc23)C(=O)O)o1 (configuration not stated) | -0.1%
64 | CCc1cc(=O)oc2cc(OC(C)C(=O)O)c(Cl)cc12 (configuration not stated) | 1.5%
65 | Cc1c(C(=O)OC2CCC(C)CC2)[nH]c2c1C(=O)CCC2 (configuration not stated) | -8.8%
66 | O=C(CC1COc2ccccc2O1)NC1CCCCC1 (configuration not stated) | -3.9%
67 | CCC(c1nnnn1C(C)(C)C)N(CCOC)Cc1cc2cccc(C)c2n2nnnc12 (configuration not stated) | 5.7%
68 | Cc1nn(-c2ccccc2)c2c1C(c1ccco1)C(C#N)=C(N)O2 (configuration not stated) | 11.5%
69 | c1ccc(CNc2nc3ccccc3[nH]2)cc1 | -11.8%

Row | SMILES | cytotoxicity
70 | COc1ccccc1CNC(=O)C1CCCN(S(=O)(=O)c2c(C)[nH]c(=O)[nH]c2=O)C1 (configuration not stated) | -20.9%
71 | O=C(O)c1cccc(Cn2cc(Br)cn2)c1 | -12.3%
72 | O=C1CC(c2ccco2)CC2=C1C1c3ccccc3C(=O)N1c1ccccc1N2 (configuration not stated) | 64.9% (active)
73 | COCC(C)NC(=O)CCS(=O)(=O)c1nc(-c2ccc(OC)cc2)cc(C(F)(F)F)n1 (configuration not stated) | 66.1% (active)
74 | COCCNC(=O)c1ccccc1NC(=O)c1ccc(OC)c(OC)c1 | -2.2%
75 | Cc1ccc(S(=O)(=O)N2CCC(C(=O)Nc3nnc(COc4ccccc4)s3)CC2)cc1 | -3.6%
76 | Cc1ccc(NC(=O)CSc2nnc(Cn3c(=O)sc4ccccc43)n2C)cc1Cl | -0.9%
77 | CCOc1ccc(NC(=O)c2oc3ccccc3c2NC(=O)C(C)C)cc1 | 11.9%
78 | Cc1cccc(N2CCN(C(=O)c3ccncc3)CC2)c1C | 34.4%
79 | COc1ccccc1NC(=O)N(Cc1ccco1)Cc1cc2c(C)ccc(C)c2[nH]c1=O | 22.4%
80 | COc1cccc(-c2nc(N3CCCCC3C)c3ccccc3n2)c1O (configuration not stated) | 53% (active)
81 | CCCCCC1CCC(C(=O)O)CC1 (configuration not stated) | -12.7%
82 | O=C(NC1CCCc2ccccc21)C1CCN(S(=O)(=O)c2cccc3nonc23)CC1 (configuration not stated) | -29.1%
83 | O=C(Nc1ccc(-c2nc3ccccc3o2)cc1)C1CCCO1 (configuration not stated) | 2.5%
84 | CCCn1c(CN2CCN(C(=O)OCC)CC2)nc2c1c(=O)n(C)c(=O)n2C | -8.2%
85 | O=C1c2ccccc2NC(c2ccccn2)N1c1ccc(Cl)cc1 (configuration not stated) | -4.1%
86 | Nc1c(C(=O)NCCN2CCOCC2)c2nc3ccccc3nc2n1-c1ccc2c(c1)OCO2 | 1%
87 | CCC(=O)c1ccc(O)cc1 | -18.7%
88 | CCCCCc1c(C)nc(NCc2ccccc2)[nH]c1=O | -8.7%
89 | CCOc1ccccc1NC(=O)CCn1c(=O)oc2ccccc21 | 0.7%
90 | CN1Cc2cc(C(=O)c3cc(Cl)cc(CSc4ncccn4)c3O)cnc2NC1=O | 68.2% (active)
91 | CC(O)C(=O)NCCOCCOCCNC(=O)C(C)O (configuration not stated) | -5.5%
92 | CC(=O)N1CCN(C(=O)COc2ccc(Br)cc2)CC1 | 4.1%
